Several values for one entry are separate records, joined by “and”; a condition that tells them apart may be missing. Identical values can stand only once. Hit rate of the full screen: of about 5,500 compounds, about 2,000 (36%) were called active. About 18% were inconclusive and are not listed. Cut-off read from the data, not from the text of the source: active = normalized growth mostly below about 0.91 (no sharp cut-off); inconclusive = no clear call, values can overlap the other calls; inactive = mostly above about 0.92. This is one part of the list. More than one record can exist for a structure, and the calls need not agree.
Assay: chemical genetic growth profiling, strain panel (AID 1159580);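 note: tested at 20 µM; growth read once vehicle control cultures reached saturation at 30 °C; 1 = growth at the plate median or of vehicle wells; lower values mean less growth of the strain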
Details: S. cerevisiae deletion strains, growth OD

Measured: normalized growth

O=c1c(O)c(-c2ccc(O)c(O)c2)oc2cc(O)cc(O)c12
0.773 (active) and 0.993 (inactive): locus YJL095W, strain BCK1, stronger effect = lower value
active: locus YAL021C, strain ccr4, stronger effect = lower value 0.659 | locus YAL026C, strain drs2, stronger effect = lower value 0.782 | locus YBL061C, strain skt5, stronger effect = lower value 0.832 | locus YBR023C, strain chs3, stronger effect = lower value 0.778 | locus YBR231C, strain swc5, stronger effect = lower value 0.767 | locus YBR279W, strain paf1, stronger effect = lower value 0.848 | locus YCL011C, strain gbp2, stronger effect = lower value 0.847 | locus YCL016C, strain dcc1, stronger effect = lower value 0.877 | locus YCL069W, strain vba3, stronger effect = lower value 0.92 | locus YDR069C, strain doa4, stronger effect = lower value 0.728 | locus YDR297W, strain sur2, stronger effect = lower value 0.899 | locus YDR334W, strain swr1, stronger effect = lower value 0.855 | locus YDR335W, strain msn5, stronger effect = lower value 0.828 | locus YEL003W, strain gim4, stronger effect = lower value 0.879 | locus YEL037C, strain rad23, stronger effect = lower value 0.885 | locus YER015W, strain faa2, stronger effect = lower value 0.817 | locus YER016W, strain bim1, stronger effect = lower value 0.911 | locus YER111C, strain swi4, stronger effect = lower value 0.895 | locus YFR010W, strain ubp6, stronger effect = lower value 0.9 | locus YGL086W, strain mad1, stronger effect = lower value 0.915 | locus YGL173C, strain kem1, stronger effect = lower value 0.826 | locus YGL253W, strain hxk2, stronger effect = lower value 0.83 | locus YHR013C, strain ard1, stronger effect = lower value 0.796 | locus YHR027C, strain rpn1, stronger effect = lower value 0.807 | locus YHR142W, strain chs7, stronger effect = lower value 0.735 | locus YJL095W, strain BCK1 (second series), stronger effect = lower value 0.858 | locus YJL164C, strain tpk1, stronger effect = lower value 0.868
0.542 (active) and 0.965 (inactive): locus YGR229C, strain SMI1, stronger effect = lower value
inactive: locus YAL013W, strain DEP1, stronger effect = lower value 0.973 and 0.979 | locus YAL030W, strain snc1, stronger effect = lower value 0.94 | locus YAL040C, strain CLN3, stronger effect = lower value 1.07 | locus YBR009C, strain hhf1, stronger effect = lower value 0.919 | locus YBR021W, strain FUR4, stronger effect = lower value 0.992 | locus YBR171W, strain sec66, stronger effect = lower value 0.997 | locus YBR229C, strain ROT2, stronger effect = lower value 0.993 | locus YCL029C, strain bik1, stronger effect = lower value 0.982 | locus YCL061C, strain MRC1 (second series), stronger effect = lower value 0.996 | locus YCR088W, strain abp1, stronger effect = lower value 0.993 | locus YDL005C, strain med2, stronger effect = lower value 0.992 | locus YDL035C, strain GPR1, stronger effect = lower value 0.906 | locus YDL040C, strain nat1, stronger effect = lower value 0.974 | locus YDL074C, strain BRE1, stronger effect = lower value 0.848 | locus YDL101C, strain DUN1, stronger effect = lower value 0.98 | locus YDL134C, strain PPH21, stronger effect = lower value 0.932 | locus YDL185W, strain tfp1, stronger effect = lower value 1.01 | locus YDL192W, strain arf1, stronger effect = lower value 0.958 | locus YDR001C, strain nth1, stronger effect = lower value 0.988 | locus YDR101C, strain arx1, stronger effect = lower value 1.02 | locus YDR137W, strain rgp1, stronger effect = lower value 0.897 | locus YDR150W, strain NUM1, stronger effect = lower value 0.978 | locus YDR159W, strain sac3, stronger effect = lower value 0.974 | locus YDR162C, strain NBP2, stronger effect = lower value 0.908 | locus YDR195W, strain ref2 1.04 | locus YDR318W, strain mcm21, stronger effect = lower value 0.967 | locus YDR363W, strain ESC2, stronger effect = lower value 1.01 | locus YDR388W, stronger effect = lower value 0.943 | locus YDR392W, strain spt3, stronger effect = lower value 0.781 | locus YDR502C, strain sam2, stronger effect = lower value 0.955 | locus YEL061C, strain CIN8 (second series), stronger effect = lower value 0.963 | locus YEL061C, strain CIN8, stronger effect = lower value 0.946 | locus YER002W, strain NOP16, stronger effect = lower value 1 | locus YER110C, stronger effect = lower value 1.04 | locus YER155C, strain BEM2 (second series), stronger effect = lower value 0.899 | locus YER155C, strain BEM2, stronger effect = lower value 1.02 | locus YER167W, strain BCK2, stronger effect = lower value 0.976 | locus YGL078C, strain dbp3, stronger effect = lower value 0.999 | locus YGL167C, strain pmr1, stronger effect = lower value 0.977 | locus YGL227W, strain vid30, stronger effect = lower value 1 | locus YGL240W, strain doc1, stronger effect = lower value 0.997 | locus YGL248W, strain PDE1, stronger effect = lower value 0.928 | locus YGR078C, strain PAC10, stronger effect = lower value 0.887 and 0.991 | locus YGR135W, strain pre9, stronger effect = lower value 0.91 | locus YGR252W, strain gcn5, stronger effect = lower value 0.804 | locus YHR030C, strain SLT2, stronger effect = lower value 0.951 and 0.997 | locus YHR079C, strain IRE1 (second series), stronger effect = lower value 1.02 | locus YHR079C, strain IRE1, stronger effect = lower value 0.981 | locus YHR094C, strain hxt1, stronger effect = lower value 1.04 | locus YHR129C, strain ARP1, stronger effect = lower value 0.926 | locus YHR200W, strain rpn10, stronger effect = lower value 0.941 | locus YIL066C, strain RNR3, stronger effect = lower value 0.882 | locus YIL073C, strain SPO22, stronger effect = lower value 0.854 | locus YIL125W, strain kgd1, stronger effect = lower value 1 | locus YIR030C, strain dcg1, stronger effect = lower value 1.03 | locus YJL092W, strain hpr5, stronger effect = lower value 0.955 | locus YJL115W, strain asf1, stronger effect = lower value 0.962 | locus YJL129C, strain trk1, stronger effect = lower value 0.913 | locus YJL134W, strain LCB3, stronger effect = lower value 0.988 | locus YJL154C, strain vps35, stronger effect = lower value 0.985 | locus YJL166W, strain qcr8, stronger effect = lower value 0.913 | locus YJL168C, strain set2, stronger effect = lower value 1.02 | locus YJL187C, strain SWE1 (second series), stronger effect = lower value 0.895 | locus YJR043C, strain POL32, stronger effect = lower value 0.905 | locus YJR066W, strain TOR1, stronger effect = lower value 0.931 | locus YJR075W, strain HOC1, stronger effect = lower value 0.982 and 0.99

Reference: PubChem BioAssay AID1159580 (chemical genetic matrix, 2015)
